Compound activity as filed in PubChem BioAssay.
Hits are enriched below; roughly 18% of the tested compounds scored in any of these assays.
TDP1 cell CPT – DT40-hTDP1 cell growth loss with CPT. hit rate 12% among 420,000. Potency, µM (titrated, usually from 46.2 µM), hits mostly inhibitors. chicken DT40 Tdp1-/-;hTDP1 cells + 20 nM CPT, ATP luminescence, 48 h. AID 686979; note: nearly all actives have a fitted effect of over 55% in size
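Cell growth measured by CellTiter-Glo luminescence after a minimum 48 h, 37 C compound exposure with 20 nM CPT in Tdp1-knockout DT40 cells stably expressing hTDP1, seeded 400/well; qHTS titration format.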
TGFb inhibitor – inhibitors of TGF-b signaling; AID 588855; Potency, µM (series often up to 46.1 µM), actives largely listed as inhibitors; hit rate 1.2% among 410,000; HepG2 CAGA-GFP TGF-b/SMAD3 reporter, GFP fluorescence, 18 h; TGF-beta stimulated, 500 pg/mL final; note: nearly all actives have a fitted effect of over 65% in size
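HEPG2 CAGA-GFP cells (1000/well, DMEM with 1% FBS) were pre-incubated 2 h at 37 degrees C, given compound by pin tool, then stimulated with TGF-beta at 500 pg/mL final for 18 h before per-cell GFP fluorescence imaging.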
DT40 TDP1 no CPT – qHTS for Inhibitors of human tyrosyl-DNA phosphodiesterase 1 (TDP1): qHTS in cells in absence of CPT; DT40 Tdp1-/- hTDP1 cells, no CPT, ATP luminescence, 48 h; Potency, µM (top dose mostly 46.2 µM), actives largely listed as inhibitors; hit rate 15% among 420,000; note: nearly all actives have a fitted effect of over 55% in size
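Compound effects on proliferation are scored in DT40 Tdp1-/-;hTDP1 cells in the absence of CPT. ATP levels (CellTiter-Glo luminescence) are recorded after a ≥48 hr, 37 °C incubation.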
IL-1B inflam inh – inhibitors of inflammasome signaling (IL-1 beta secretion); hit rate 4.7% among 360,000; activity change, % at 57.5 µM; AID 743279; THP-1 LPS/ATP IL-1B secretion, AlphaLISA, 16 h; active compounds read low; in the data active = activity change below about -50%; inconclusive = mostly about -30% to -49%
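THP-1 cells pretreated 1 hr with compounds (up to 57.5 uM final), then stimulated with LPS (250 ng/mL final) plus ATP (1.25 mM final); secreted IL-1B measured by AlphaLISA after 16 hr, decreased signal indicating inhibition.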
HepG2 tox – counter-screen for TGF-b inhibitors: cytotoxicity in HepG2 cells | HepG2 CAGA-GFP viability, ATP luminescence, 18 h | hit rate 0.76% among 410,000 | AID 588856 | Potency, µM (highest dose often 46.1 µM), usual class: cytotoxic
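CellTiter-Glo luminescence gave cytotoxicity after 18 hours at 37 degrees C. The cells were HepG2 CAGA-GFP in 1% FBS DMEM, stimulated with 500 pg/mL TGF-beta after compound addition. %Activity was normalised to no-cell wells (complete cell-killing) and DMSO (no toxicity), and curves were fitted and classified.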
TDP1 block – inhibitors of human tyrosyl-DNA phosphodiesterase TDP1. recombinant TDP1, AlphaScreen DNA substrate cleavage. hit rate 0.28% among 350,000. Potency, µM (doses to about 130 µM), hits mostly inhibitors. Q9NUW8; note: nearly all actives have a fitted effect of over 40% in size
Target sequence (Q9NUW8 whole entry, looked up): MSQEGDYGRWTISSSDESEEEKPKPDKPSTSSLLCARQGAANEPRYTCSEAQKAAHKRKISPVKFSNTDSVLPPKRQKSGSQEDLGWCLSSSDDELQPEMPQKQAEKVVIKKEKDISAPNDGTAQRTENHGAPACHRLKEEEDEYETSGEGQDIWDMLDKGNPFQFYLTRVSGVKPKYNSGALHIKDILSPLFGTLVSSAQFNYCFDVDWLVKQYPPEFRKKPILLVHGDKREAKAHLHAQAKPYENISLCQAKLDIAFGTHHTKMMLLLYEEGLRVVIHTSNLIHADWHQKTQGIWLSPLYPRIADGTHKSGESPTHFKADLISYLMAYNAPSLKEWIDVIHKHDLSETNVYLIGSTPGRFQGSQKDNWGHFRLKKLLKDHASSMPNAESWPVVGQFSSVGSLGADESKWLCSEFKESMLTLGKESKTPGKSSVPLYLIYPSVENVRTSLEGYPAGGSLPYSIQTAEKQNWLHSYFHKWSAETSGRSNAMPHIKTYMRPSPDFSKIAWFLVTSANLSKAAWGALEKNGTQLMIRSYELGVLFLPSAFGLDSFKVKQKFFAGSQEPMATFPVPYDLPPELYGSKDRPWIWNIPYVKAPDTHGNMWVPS
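Steps: enzyme plus compound, 15 min RT; add biotin/phosphotyrosine-FITC oligonucleotide (15 nM final), react 5 min; add donor/acceptor beads (10 ug/ml final), 10 min; read AlphaScreen. Tdp1 at 1 nM final.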
Numbers stand for hits; n = inactive; u = inconclusive; x = no result given; [ ] = dose if it differs, or a comment. Unless noted, calls come from the whole dose curve; as a rule, active = well fitted curve in the direction sought with a large enough effect; inconclusive = small, poorly fitted or top-dose-only effect, or another doubt; inactive = no such curve, though single readings can be large; an effect the other way counts as inactive or inconclusive.

SMILES	TDP1 cell CPT	TGFb inhibitor	DT40 TDP1 no CPT	IL-1B inflam inh	HepG2 tox	TDP1 block
Cc1ccccc1N1C(=O)CC(c2c[nH]c3ccccc23)C1=O (centres undefined)	n	n	n	n	n	n
CC1CC(C)CN(C(=O)CNC(=O)c2sc3ccccc3c2Cl)C1 (centres undefined)	u	u	23µM	-57	n	n
CCOC(=O)c1cnc2ccc(OC)cc2c1NCCc1ccccc1	u	x	10µM	x	n	n[12.3 µM]
COc1cccc(NS(=O)(=O)c2ccc(Br)s2)c1	n	n	n	n	n	n
NC(Cc1cnc[nH]1)c1csc(Nc2ccc(C(F)(F)F)cn2)n1 (centres undefined)	n	n	n	n	n	x
COc1ccc(C(C(=O)NC2CCCCC2)N(C(=O)c2sc(C)nc2C)c2ccc(OC)cc2)cc1 (centres undefined)	u	n	n	n	n	n
O=C(Cn1ncc2c3ccccc3n(Cc3ccc(F)cc3)c2c1=O)NC1CCCCCC1	u	n	u	x	n	n
CCOC(=O)c1ccc(NC(=O)CCCc2nc(-c3cc(OC)c(OC)c(OC)c3)no2)cc1	u	n	u	x	n	n
CC(=O)N1CCc2cc(S(=O)(=O)C(C)CC(=O)Nc3ccc(OC(F)(F)F)cc3)ccc21 (centres undefined)	21µM	n	u	n	n	n
CN1CCN(CC(=O)Nc2nc(-c3ccccc3)cs2)CC1	n	n	n	n	n	n
COc1ccc(/C=C/c2nc3ccccc3n2Cc2ccc(OC)c(OC)c2)cc1	u	n	u	-53.6	n	n
COc1ccc(C)cc1NC(=O)CN1C(=O)c2cccc3cccc1c23	n	n	n	n	n	n
CC(C)(Oc1ccc(Cl)cc1)C(=O)NCc1ccc(S(N)(=O)=O)cc1	n	n	n	n	n	x
O=[N+]([O-])c1cccc(SSc2cccc([N+](=O)[O-])c2)c1	3.66µM	u	4.61µM	u	n	x
Fc1ccc(NC(=S)NCc2ccccc2Cl)cc1	n	u	n	-71	n	n
CCOc1cc(C(N)=O)cc(Cl)c1OCC	u	n	23µM	n	n	n
Cc1cc(C)n(-c2ccc(C(=O)N3CCN(S(=O)(=O)c4ccc(OC(F)(F)F)cc4)CC3)cc2)n1	u	n	u	n	n	x
CCC(C)NC(=O)c1nc2c(nnn2Cc2ccccc2Cl)c(=O)[nH]1 (centres undefined)	n	n	u	n	n	n
Cc1c(C(=O)Nc2ccc(S(=O)(=O)Nc3ncccn3)cc2)oc2ccc(F)cc12	n	n	n	n	n	n
Cc1cc(C)n2nc(SCC(=O)Nc3ccc(F)c(F)c3F)nc2n1	n	n	n	n	n	n
CC(=O)C(Sc1ccc2nnc(-c3ccc(C)cc3)n2n1)C(C)=O	12µM	n	21µM	n	n	n
Cc1cccc(Cn2c(=O)n(CC3CCC(C(=O)N4CCOCC4)CC3)c(=O)c3sccc32)c1 (centres undefined)	23.1µM	u	18.4µM	x	n	n
CC(C)CCNC(=O)C1CCCN(S(=O)(=O)c2ccc3c(c2)CC(C)N3C(=O)C2CC2)C1 (centres undefined)	u	n	n	-55	n	n
CC(C)(C)C(=O)OCc1cc(=O)n2nc(C3CCCCC3)sc2n1	n	u	n	x	n	n
Cc1cc2c(s1)c1cnn(Cc3ccc(C)c(F)c3F)c(=O)c1n2C	x	x	x	x	x	n
CC(=O)N1c2ccccc2C2(O)N=C(C)SC12 (centres undefined)	16µM	n	u	n	n	n
O=C(N/N=C/c1cc(Cl)cc([N+](=O)[O-])c1O)c1ccc2c(c1)OCO2	16µM	n	9.2µM	n	n	x
Cn1c(=O)n(-c2ccc3c(c2)OCO3)c2nc(-c3ccccc3)nc(C(N)=O)c21	n	n	u	x	n	n
